Source: PubChem (Johns Hopkins Ion Channel Center)
Compounds with a hit are over-represented: about 2.4% of the library has one in this group of screens.
CHT inh: inhibits the human high affinity choline transporter; Q9GZV3; AID 488975; 310,000 tested, 0.86% active; CHT-expressing cells, membrane potential dye, choline response; active compounds read low; B-score at 10 µM;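 active = B-score over 3 SD under the library average, and starting fluorescence ratio not unusually high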;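 also: choline stimulus applied at its EC90 after an EC20 pre-addition; B-score computed on integrated fluorescence ratio after choline addition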
TMEM16A act: mouse TMEM16A channel activation, primary screen. HEK293 TMEM16A/YFP-H148Q/I152L, iodide quench fluorescence; active compounds read low. B-score at 10 µM. 340,000 tested, 0.3% active. AID 623877;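 active = fluorescence-ratio B-score plate-corrected deviation score at least 3 library SD below zero, with starting fluorescence score within 5 deviations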;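 also: channel opened by trigger with iodide after compound preincubation; score built on the fluorescence ratio of max minus min over baseline; more negative score means more quench and so TMEM16A activation or potentiation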
CHT PAM: human CHT allosteric activation. AID 488977. Q9GZV3. B-score at 10 µM. CHT-expressing cells, membrane potential dye, choline EC20; active compounds read high; LV-AA mutant CHT in HEK293 cells. 310,000 tested, 0.49% active;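 active = initial fluorescence not abnormally high and integrated response B-score, plate-corrected, over 3 SD above library mean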
ANO1 block: inhibitors of mouse TMEM16A calcium-activated chloride channel; normalized B-score (activity score, 25-100; higher = stronger inhibition) at 10 µM; 310,000 tested, 1.2% active; AID 588511; HEK293 TMEM16A/YFP iodide influx fluorescence, ionomycin;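 active = ratio plate-corrected score three or more library SD toward inhibition, starting fluorescence score within five deviations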;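 also: score derived from kinetic fluorescence span divided by baseline fluorescence per well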
CHT block conf: confirmation of human choline transporter CHT inhibitors. shares compounds with CHT inh. CHT-expressing cells, choline membrane potential dye; LV-to-AA substituted CHT, HEK293 cells. CHT activity remaining % of control (active compounds read low), % at 10 µM. 2,400 tested, 70% active. AID 493221;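 active = choline transporter activity left, mean of duplicates at 10 µM, below buffer-only control mean minus 3 SD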;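 also: depolarization triggered by choline at its EC90 following an EC20 pre-addition; 0% = hemicholinium-3 full block and 100% = buffer-only control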
HEK293 CHT ctr: CHT inhibitor counter-screen hit in parental HEK293 cells | shares compounds with CHT inh | membrane potential ratio readout (active if shifted either direction beyond buffer ±3SD; no single direction) at 10 µM | 2,400 tested, 4% active | membrane potential dye, choline response; active = decrease or increase beyond buffer ±3SD;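 also: parental cells lack the transporter so any hit is non-specific; ratio is peak minus trough fluorescence over baseline after EC90 choline challenge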
The depositor's hits bear a star; i = inactive; . = no result given.

SMILES	CHT inh	TMEM16A act	CHT PAM	ANO1 block	CHT block conf	HEK293 CHT ctr
CCCCN(CCCC)C(=O)CN(C)S(=O)(=O)c1ccc2c(c1)n(C)c(=O)c(=O)n2C	i	i	i	i	.	.
COCCCNS(=O)(=O)c1ccc(C)cc1	i	i	i	i	.	.
O=[N+]([O-])c1ccc(Nc2ccccc2O)c2nonc12	-5.88*	i	i	i	53.3%*	i
Cc1cccc(N2CCN(C(=O)COc3cc(=O)n(C)c4ccccc34)CC2)c1C	-13*	i	i	i	31.4%*	i
COc1ccc(CC2(C)OC(c3ccncc3)=NN2C(C)=O)cc1 (stereo not given)	i	i	i	i	.	.
CCOC(=O)C1CCN(C(=O)c2ccc3c(c2)NC(=O)/C(=C\c2ccc(C)cc2)S3)CC1	i	i	i	i	.	.
O=C(Nc1ccccc1C(=O)NCCCN1CCOCC1)c1ccc(F)cc1	-7.94*	i	i	i	37.6%*	i
Cc1cc(C)cc(CC(Cc2nc3ccccc3[nH]2)c2nc3ccccc3[nH]2)c1 (stereo not given)	-8.66*	i	i	i	54.1%*	i
O=C(NNc1ccc(C(F)(F)F)cc1[N+](=O)[O-])c1ccc(NS(=O)(=O)c2ccc(F)cc2)cc1	-10*	i	i	i	51.9%*	i
O=C(Nc1cc(C(F)(F)F)ccc1N1CCOCC1)C1CC1	.	i	.	.	.	.
CN1CCN(C(=O)c2ccc(CSc3nc4ccncc4n3Cc3ccc(F)cc3)cc2)CC1	i	i	i	i	.	.
COc1cnc(-c2ccccc2)nc1Oc1ccc(C(C)(C)C)cc1	i	i	i	i	.	.
Cc1ccc(CS(=O)Cc2ccc(C(=O)NC3CCC(C)CC3)o2)cc1 (stereo not given)	-9.79*	i	i	i	3.4%*	i
COc1ccc(OC)c(Nc2ccc(C(=O)O)cc2[N+](=O)[O-])c1	-6.74*	i	i	i	i	i
Cc1c(/C=N\NC(=O)c2ccc([N+](=O)[O-])cc2)cnn1C	-7.66*	i	i	i	i	i
CC(C)c1nnc(NC(=O)c2nc(S(=O)(=O)Cc3ccc(F)cc3)ncc2Cl)s1	-6.16*	i	i	i	19.4%*	i
c1ccc(CN(Cc2ccco2)C(c2ccncc2)c2nnnn2C2CCCC2)cc1 (stereo not given)	i	i	i	i	.	.
NS(=O)(=O)c1ccc(CCNCc2ccccc2OCc2ccc(F)cc2)cc1	i	i	i	i	.	.
O=C1CCC([N+](=O)[O-])C(c2ccc3c(c2)OCO3)N1 (stereo not given)	-11.6*	i	i	i	i	i
CN1CCN(c2ccc(Cl)cc2NC(=O)c2ccc(=O)n(C)n2)CC1	-5.55*	i	i	i	56.0%*	5.27*
CCC(Oc1ccccc1)C(=O)Nc1ccc(S(=O)(=O)NCC2CCCO2)cc1 (stereo not given)	-8.73*	i	i	i	39.7%*	i
COc1ccc(C2CC(=O)Oc3cc(O)cc(O)c32)cc1 (stereo not given)	i	i	i	i	.	.
Cc1cccc(NC(=O)c2ccccc2O)c1C	-6.36*	i	i	25*	68.8%*	i
Cc1ccc(NC(=S)N2CCN(C(=O)C3CCCO3)CC2)cc1 (stereo not given)	i	i	i	i	.	.
CSc1ccc(C(=O)C2CCCN(C(=O)c3ccsc3)C2)cc1 (stereo not given)	-5.22*	i	i	i	68.8%*	i
SMILES	CHT inh	TMEM16A act	CHT PAM	ANO1 block	CHT block conf	HEK293 CHT ctr
OCc1ccccc1CN1CCCCCC1	i	i	i	i	.	.
CC1CCN(C(=O)c2[nH]cnc2C(=O)N[C@@H](C)C(=O)OC(C)(C)C)CC1	i	i	i	i	.	.
COc1cccc(OC)c1OCCCCCc1c(C)n[nH]c1C	-6.54*	i	i	i	45.2%*	i
COCCCNC(=O)c1ccc(OC)c(OC2CCN(C(C)C)CC2)c1	-6.04*	i	i	i	36.4%*	i
Cc1cc(/C=N/NC(=O)C(=O)NCc2ccccn2)c(C)n1-c1ccccc1	-7.02*	i	i	i	33.7%*	i
Cc1ccc2c(COC(=O)c3c(C)noc3C)cc(=O)oc2c1	-5.86*	i	i	i	i	i
CCN(CC)c1ccc(/C=C2/C(=O)ON=C2C)cc1	i	i	i	i	.	.
Cn1c(NCCCO)nc2ccccc21	i	i	i	i	.	.
C1=C2C[N+]3(CCCC3)CC2Cc2ccc3ccccc3c21 (stereo not given)	-7.56*	i	i	i	45.9%*	2.6*
CCn1nc(C)cc1-c1nnc(Sc2ncc([N+](=O)[O-])s2)n1C	-6.02*	-9.8*	i	i	44.8%*	i
Cc1[nH]n(-c2ccccc2)c(=O)c1/C=N/NC(=O)c1cccc([N+](=O)[O-])c1	i	i	i	i	.	.
CC(C)(C)c1cc(C(=O)N/N=C/c2ccc(F)cc2)n(-c2ccccc2)n1	-5.13*	i	i	i	68.4%*	i
CCn1nc(C)cc1-c1nnc(SCC(=O)Nc2ccccc2)n1CCCOC	i	i	i	i	.	.
Cc1cc(C)c(C#N)c(N)n1	-8.64*	i	i	i	i	i
O=C(O/N=C(/c1ccccc1)c1ccncc1)c1ccc(F)cc1	-9.69*	i	i	i	i	i
CC(SCc1ccccc1)C(=O)N/N=C/c1ccc(OCC(=O)NCc2ccco2)cc1 (stereo not given)	-8.14*	i	i	i	47.2%*	i
O=C(N/N=C/c1cccs1)c1cccc(S(=O)(=O)Nc2ccc(Cl)cc2)c1	-5.52*	i	i	i	i	i
CCN(CC(=O)NCc1ccc(F)cc1)C(=O)c1ccc2c(c1)OCO2	.	i	.	.	.	.
CC(C)(CNC(=O)CCC1CCCC1)CNC(=O)CCC1CCCC1	i	i	i	i	.	.
CCOc1cccc2sc(N(CCCN(C)C)C(=O)c3ccc(S(=O)(=O)N(C)c4ccccc4)cc3)nc12	-5.45*	i	i	i	i	i
COc1ccc(C(=O)NCCc2ccc(C)cc2)cc1OC1CCN(C(C)=O)CC1	i	i	i	i	.	.
O=C(CC1Nc2cccc3cccc(c23)NC1=O)Nc1ccc(F)cc1 (stereo not given)	-5.07*	i	i	i	i	i
